# Compounds without any hit were thinned out: in the full panel of roughly 83,000, 20% have a hit.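 48-hour exposure, single concentration, 96-well plates; percent growth endpoint where 0 means no net growth. Active: below 10.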 Activity calls are given as the source filed them.
# Tested on: NCI-H522 lung
# Experiment: NCI-60 one-dose screen, 48 h (100 = growth as untreated, 0 = no growth, -100 = all killed)
# Conditions: 10 µM unless noted
# Experimental: Growth inhibition of the NCI-H522 human Non-Small Cell Lung tumor cell line is measured as a screen for anti-cancer activity. Cells are grown in 96 well plates and exposed to the test compound for 48 hours. Compounds are tested at a single concentration, which is 10^-5 M for most compounds. The reported endpoint is percent growth (GI% or GIPRCNT), where numbers from 0 - 100% represent growth inhibition, and numbers from -100% - 0 represent cell death. For example, a value of 40 represents 60% growth inhibition. A value of 0 means no net growth occurred over the course of the experiment. A value of -40 indicates 40% of cells at the beginning of the experiment died by the end of the experiment. A value of -100 means all cells are dead at the end of the experiment.
# NCI-60 Human Tumor Cell Lines Screen was performed using the standard one-dose NCI protocol, which is described in more detail at https://dtp.cancer.gov/discovery_development/nci-60/default.htm.
# Compounds with GIPRCNT values below 10 were considered active. Activity score was based on GIPRCNT using the following formula: […]
# Score is 0 for GIPRCNT values of 100 or above, 50 for GIPRCNT values of 0, and 100 for GIPRCNT values of -100.
row,SMILES,growth
1,Cc1nn(-c2ccc([N+](=O)[O-])cc2)c2ncnc(NCCc3ccccc3)c12,107% (inactive)
2,O=C(O)Cc1cccc(=O)c(O)c1C(=O)O,106% (inactive)
3,Nc1nc(-c2ccccc2)c(CCCOc2ccc(NC(=O)CBr)cc2)c(=O)[nH]1,71.8% (inactive)
4,Cc1c(C(=O)/C=C/c2csc3ccccc23)[n+](=O)c2ccccc2n1[O-],6.66% (active)
5,Cc1nc2c3c(ncn2n1)Oc1c(c(=O)[nH]c2ccccc12)C3c1ccc(Cl)cc1 (stereo not given),87.6% (inactive)
6,Cc1ccc(CSC(=N)N)cc1C,101% (inactive)
7,C=C(C)[C@@H]1CC[C@]2(C(=O)N3CCNCC3)CC[C@]3(C)[C@H](CC[C@@H]4[C@@]5(C)C/C(=C/c6ccncc6)C(=O)C(C)(C)[C@@H]5CC[C@]43C)[C@@H]12,96.8% (inactive)
8,Cc1ccc(-c2csc(NC(=O)CCCCl)n2)cc1,83.5% (inactive)
9,COc1cc(-c2nn(-c3cccc(NC(=O)c4ccccc4)c3)cc2-c2ccncc2)ccc1Cl,-29.6% (active)
10,Nc1cc2c(cc1C(=O)c1cccc(F)c1)OCCO2,87.3% (inactive)
11,C=C(C)[C@@H]1C[C@H](O)Cc2cc(F)ccc2N1,93.7% (inactive)
12,C=C1CC2(OC1=O)C(=O)N(CCCN1C(=O)C3(CC(=C)C(=O)O3)c3ccccc31)c1ccccc12 (stereo not given),-78% (active)
13,COc1ccc(N=Cc2c(O)ccc3c2oc2cc(Cl)c(O)c(Cl)c23)cc1,68.1% (inactive)
14,COc1c2occc2c(OC)c2c(=O)c(-c3cc(-c4ccc(F)cc4)c(C#N)c(N)n3)c(C)oc12,49.4% (inactive)
15,CC(=O)Nc1ccc(/C=C/C(=O)c2ccccc2)cc1,68.1% (inactive)
16,CCOC(=O)CN1/C(=N/c2sc3c(c2C(=O)OCC)CCN(C(=O)OCC)C3)SC(=O)/C1=C\C(=O)OC,76.4% (inactive)
17,N=C(N)c1ccc(-c2ccc(-c3cncc4ccccc34)s2)cc1F,-90.5% (active)
18,N#Cc1c(-c2ccccc2)nc(SCC(=O)N2CCN(c3ccccc3)CC2)[nH]c1=O,85.2% (inactive)
19,CCCCCCCCCCCCNC(=O)[C@H]1CSC(c2cc3ccccc3s2)N1 (stereo not given in full),16% (inactive)
20,COC(=O)c1cc(=O)nc(N/N=C/c2ccco2)s1,103% (inactive)

row,SMILES,growth
1,Clc1ccc(-c2nc3ccccc3s2)cc1Cl,82.7% (inactive)
2,ClC(Cl)c1nc(-c2cccnc2)n2nc(-c3ccccc3)cc2n1,-20.3% (active)
3,N#Cc1c(Nc2ccccc2)nc2n(c1=O)-c1ccccc1Sc1ccccc1-2,75.2% (inactive)
4,c1ccc(-c2cn(-c3ccccc3)c(-c3ccccc3)n2)cc1,73.9% (inactive)
5,CNC(=S)NNC(=O)C1CC1,108% (inactive)
6,c1ccc(Nc2nc(Nc3ccccc3)nc(Nc3ccccc3)n2)cc1,84.5% (inactive)
7,CC(NNC(C)c1ccccc1)c1ccccc1 (stereo not given),93.9% (inactive)
8,COc1cccc(CC(C)=C(c2ccc(OCCN(C)C)cc2)c2ccc(OCCN(C)C)cc2)c1,-39.8% (active)
9,CCCCN(CCCC)C(=O)CC,114% (inactive)
10,C=C1C(=O)O[C@H]2[C@H]1CC/C(COC(=O)NCc1ccccc1OC)=C\CC[C@@]1(C)O[C@@H]21,-73.6% (active)
11,COc1ccc(-c2cn(-c3cccc(C(=O)/C=C/c4cc(OC)c(OC)c(OC)c4)c3)c(=O)[nH]2)cc1OC,74.4% (inactive)
12,O=C(Nc1ccncc1)C(=O)c1cn(S(=O)(=O)c2ccccc2F)c2ccccc12,-24.6% (active)
13,O=C(Nc1cccc(-n2cc(-c3ccncc3)c(-c3ccc(Cl)c(O)c3)n2)c1)c1ccccc1,42.3% (inactive)
14,CC(C)(C)OC(=O)NCCc1ccc(N=C=S)cc1,16.1% (inactive)
15,CCC(C)/C(=C\C#N)NCCCN/C(=C/C#N)C(C)CC (stereo not given),83.5% (inactive)
16,Oc1ccccc1/C=N/NC(=S)NC1CC2C=CC1C2 (stereo not given),60.3% (inactive)
17,COc1ccc(C2NN=C3c4ccccc4CCC32)cc1 (stereo not given),47.2% (inactive)
18,COc1cc(Cn2cc3c(c2)-c2oncc2CC3)cc(OC)c1OC,-20% (active)
19,O=C(O)/C=C/C(=O)c1ccc(Cl)cc1,80.4% (inactive)
20,O=C(/C=C/c1ccccc1)c1cccc(O)c1,116% (inactive)
